Counter-ions that a name gives are not always drawn.

Consider 37 molecules from the supplement of paper PMC7411640.

This experiment has as its system MDA-MB-468. The experiment can be described thus: phospho-S6 immunofluorescence (DAPI-normalised), per-plate z-score; higher = higher phospho-S6 signal (less pathway suppression). As to conditions: co-treatment: vehicle; 24 h. Here is the method:
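GPCR-targeted compound library (MedChemExpress HY-L006) tested on MDA-MB-468 PTEN-null TNBC cells in 384-well plates at 0.1, 1 or 10 uM, combined with vehicle, GDC0941 450 nM or lapatinib 1 uM, for 24 h. Phospho-S6 (S240/244) immunofluorescence normalised to DAPI and expressed as a per-plate z-score; values are the mean of biological triplicates.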
For the molecule `CN1CCc2c(c3ccccc3n2Cc2ccccc2)C1` [Mebhydrolin (napadisylate)] (compound 10 µM), the “phospho-S6 immunofluorescence (z-score)” value is 0.64. `Cc1c(Cc2ccc3ccccc3n2)c2cc(F)ccc2n1CC(=O)O` (compound 10 µM): the “phospho-S6 immunofluorescence (z-score)” value was found to be 0.58. Regarding `O=c1ccccn1CC1(O)CCN(Cc2ccccc2)CC1` (compound 10 µM), the “phospho-S6 immunofluorescence (z-score)” value worked out at 0.48. The figure for `COc1cc(C(=O)NS(=O)(=O)c2ccccc2C)ccc1Cc1cn(C)c2ccc(NC(=O)OC3CCCC3)cc12` [Zafirlukast] (compound 10 µM) is 0.19; for `Cc1cc(NC(=O)Nc2ccc(N(C)C)cc2)c2cc(F)cc(F)c2n1` (compound 10 µM) it is -2.06.

For the molecule `CC(=O)OCC(=O)[C@@]12N=C(C)O[C@@H]1C[C@H]1[C@@H]3CCC4=CC(=O)C=C[C@]4(C)[C@H]3[C@@H](O)C[C@@]12C` [Deflazacort] (compound 10 µM), the “phospho-S6 immunofluorescence (z-score)” value was -0.08.

With `COC(=O)[C@H]1[C@H]2C[C@H]3c4[nH]c5ccccc5c4CCN3C[C@H]2CC[C@@H]1O` [Rauwolscine (hydrochloride)] (compound 10 µM), the “phospho-S6 immunofluorescence (z-score)” value was -0.22. As for `Cc1c(C(=O)NN2CCCCC2)nn(-c2ccc(Cl)cc2Cl)c1-c1ccc(Cl)cc1` [Rimonabant (Hydrochloride)] (compound 10 µM), the “phospho-S6 immunofluorescence (z-score)” value was -5.97. In the case of `OCCN1CCN(CCCN2c3ccccc3Sc3ccc(C(F)(F)F)cc32)CC1` [Fluphenazine (dihydrochloride)] (compound 10 µM), the “phospho-S6 immunofluorescence (z-score)” value was -2.87. For the molecule `CCCN(CCc1cccs1)C1CCc2c(O)cccc2C1` (racemic) [rac-Rotigotine (Hydrochloride)] (compound 10 µM), the “phospho-S6 immunofluorescence (z-score)” value was -0.11. The figure for `CC(N)(C(=O)O)c1ccc(C(=O)O)cc1` (racemic) (compound 10 µM) is 0.84; for `COc1cc2nc(N3CCN(C(=O)C4COc5ccccc5O4)CC3)nc(N)c2cc1OC` (configuration not stated) [Doxazosin (mesylate)] (compound 10 µM) it is -8.17; for `O=C(NC(Cc1cc(=O)[nH]c2ccccc12)C(=O)O)c1ccc(Cl)cc1` (configuration not stated) [Rebamipide] (compound 10 µM) it is 0.16.

`OCCNC1CCCc2c1[nH]c1ccc(-c3ccccc3)cc21` (configuration not stated) (compound 10 µM): the “phospho-S6 immunofluorescence (z-score)” value is -9.39. The figure for `COc1cc(N)cn[n+]1-c1ccccc1` [Amezinium (methylsulfate)] (compound 10 µM) is 0.03; for `CN(C)CCSSCCNC(=O)C1CCN(C(=O)CSc2ccc(Cl)cc2)CC1` [6H05 (trifluoroacetate)] (compound 10 µM) it is -0.23; for `CCOc1ccccc1OCCN[C@H](C)Cc1ccc(OC)c(S(N)(=O)=O)c1` [Tamsulosin] (compound 10 µM) it is -0.53. Regarding `O=C(O)COCCN1CCN(C(c2ccccc2)c2ccc(Cl)cc2)CC1` (configuration not stated) [Cetirizine (dihydrochloride)] (compound 10 µM), the “phospho-S6 immunofluorescence (z-score)” value came out at 0.52. Consider `C[C@]12CCC(=O)C=C1CC[C@@H]1[C@@H]2C(=O)C[C@@]2(C)[C@H]1CC[C@]2(O)C(=O)CO` [Cortisone] (compound 10 µM), for which the “phospho-S6 immunofluorescence (z-score)” value was determined as 1.14. As to `CC(CN1c2ccccc2Sc2ccccc21)N(C)C` (configuration not stated) [Promethazine (hydrochloride)] (compound 10 µM), the “phospho-S6 immunofluorescence (z-score)” value is -0.84. The figure for `c1ccc2c(c1)CCCC2C1=NCCN1` (configuration not stated) [Tetrahydrozoline (hydrochloride)] (compound 10 µM) is 0.75; for `O=c1cc(C(Cl)(Cl)Cl)oc2ccc(Cl)cc12` (compound 10 µM) it is 0.44; for `Clc1ccc(Cn2c(CN3CCCC3)nc3ccccc32)cc1` [Clemizole (hydrochloride)] (compound 10 µM) it is -1.37.

With `COc1cc2nc(N3CCN(C(=O)C4CCCO4)CC3)nc(N)c2cc1OC` (configuration not stated) [Terazosin (hydrochloride dihydrate)] (compound 10 µM), the “phospho-S6 immunofluorescence (z-score)” value stood at 0.87. Then `CC(C)=CCC/C(C)=C/CC/C(C)=C/CSc1ccccc1C(=O)O` [Salirasib] (compound 10 µM), with -0.02; and `COc1ccc(C2CC(c3ccccc3)=NN2c2ccc(S(N)(=O)=O)cc2)cc1` (configuration not stated) (compound 10 µM), with -6.71. Consider `CC(=O)OCC(=O)[C@@]12OC(C)(C)O[C@@H]1C[C@H]1[C@@H]3C[C@H](F)C4=CC(=O)C=C[C@]4(C)[C@@]3(F)[C@@H](O)C[C@@]12C` [Fluocinonide] (compound 10 µM), for which the “phospho-S6 immunofluorescence (z-score)” value came out at 0.62. Turning to `O=C(N[C@H]1CCN(C(=O)c2cc(C(F)(F)F)cc(C(F)(F)F)c2)[C@H](Cc2ccc(Cl)cc2)C1)c1ccnc2ccccc12` (compound 10 µM), the “phospho-S6 immunofluorescence (z-score)” value is -1.44. With `Nc1nc2c(cnn2CCc2ccccc2)c2nc(-c3ccco3)nn12` (compound 10 µM), the “phospho-S6 immunofluorescence (z-score)” value was found to be 3.1. The figure for `Brc1c(NC2=NCCN2)ccc2nccnc12` [UK 14,304 (tartrate)] (compound 10 µM) is 0.14; for `O=C(Nc1cccc(Cl)c1)c1ccccn1` (compound 10 µM) it is -0.86; for `CCN(CCCc1ccccc1)CCCc1ccccc1` [Alverine (citrate)] (compound 10 µM) it is 0.02. With `CC(C)NCC(O)COc1ccc(CC(N)=O)cc1` (configuration not stated) [Atenolol] (compound 10 µM), the “phospho-S6 immunofluorescence (z-score)” value was determined as 0.52. In the case of `Cc1c(C(=O)NN2CCCCC2)nn(-c2ccc(Cl)cc2Cl)c1-c1ccc(I)cc1` (compound 10 µM), the “phospho-S6 immunofluorescence (z-score)” value was -2.82. Take `CC(C[N+](C)(C)C)OC(N)=O` (configuration not stated) [Bethanechol (chloride)] (compound 10 µM): the “phospho-S6 immunofluorescence (z-score)” value worked out at 0.6.

In the case of `CCC1(c2c[nH]cn2)Cc2ccccc2C1` [Atipamezole] (compound 10 µM), the “phospho-S6 immunofluorescence (z-score)” value was found to be 0.81. Consider `C[C@H](Nc1cc(NS(=O)(=O)N2CCC2)nc(SCc2cccc(F)c2F)n1)[C@@H](O)CO` (compound 10 µM), for which the “phospho-S6 immunofluorescence (z-score)” value was -0.77.
